Source: PubChem BioAssay
CtBP-E1A inh – CtBP/E1A binding inhibition; 0.49% of 340,000 active; AlphaScreen GST-E1A/His-CtBP binding, 1536-well; stronger effect = lower value; activity change, % (no concentration beside the values); AID 651724; in the data active = activity change below about -65%; inconclusive = mostly about -30% to -63%; also: % is scaled to controls: 0 for no effect and ±100 for the full control effect
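AlphaScreen with 125 nM GST-E1A and 125 nM His-CtBP (5X stocks) in Tris pH 8.0, 300 mM NaCl, BSA, Tween 20, TCEP. Compounds preincubated 2 h at 37 deg C, then glutathione donor/nickel acceptor beads added for 1 h at 37 deg C in dark.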
BAZ2B block – BAZ2B (human) inhibition | Q9UIF8 | AlphaScreen BAZ2B-H3K14Ac peptide displacement | Potency, µM (doses to about 114 µM), for the others: top-dose activity change, negative = inhibition, most hits filed as inhibitors | 4.4% of 360,000 active; also: potency is read from the fitted curve at half-maximal effect; % is scaled to controls: 0 for no effect and ±100 for the full control effect; nearly all actives have a fitted effect of over 60% in size
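Protein-peptide AlphaScreen: BAZ2B 50 nM, b-H3K14Ac 50 nM, 1x PBS pH 7.4 + 0.01% Tween-20. Preincubation 30 min RT; cpd 30 min RT (top 110 uM); beads 20 min RT, light-protected.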
G9a block – inhibitors of human histone lysine methyltransferase G9a. Q96KQ7. G9a H3K9 monomethylation, AlphaScreen, 2 h. Potency, µM (top dose mostly 102 µM), inactives show top-dose activity, negative = inhibition, most hits filed as inhibitors. 8.8% of 350,000 active. AID 504332; also: potency is read from the fitted curve at half-maximal effect; % is scaled to controls: 0 for no effect and ±100 for the full control effect; nearly all actives have a fitted effect of over 75% in size
Target sequence (Q96KQ7 913-1193 limits assumed): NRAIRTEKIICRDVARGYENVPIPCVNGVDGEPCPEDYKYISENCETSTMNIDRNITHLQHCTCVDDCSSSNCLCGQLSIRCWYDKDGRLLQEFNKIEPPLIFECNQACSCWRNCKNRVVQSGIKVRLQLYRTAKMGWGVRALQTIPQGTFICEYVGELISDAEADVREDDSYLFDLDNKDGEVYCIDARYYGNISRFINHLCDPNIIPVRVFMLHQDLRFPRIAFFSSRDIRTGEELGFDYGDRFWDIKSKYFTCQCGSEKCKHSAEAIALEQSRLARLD
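G9a (20 nM) was preincubated 15 min with compound, then reacted 2 h at room temperature with 500 nM biotin-H3K9 peptide and 20 µM SAM. Monomethyl-H3K9 detected by AlphaScreen using anti-H3K9me1 antibody.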
Six1-Eya2 inh – blocks human Six1 binding to Eya2; AlphaScreen GST-Six1/His-Eya2 binding, biochemical; stronger effect = lower value; 0.56% of 360,000 active; activity change, % (test concentration not listed); in the data active = activity change below about -65%; inconclusive = mostly about -30% to -63%; also: % is scaled to controls: 0 for no effect and ±100 for the full control effect
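Compounds are tested against tagged Six1 and Eya2 proteins bridged by glutathione donor and nickel acceptor beads; after a one-hour incubation at 37 °C without light, AlphaScreen emission is recorded.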
HP1b binding inh – HP1-beta chromodomain-methylated histone interaction inhibition; P83916; AlphaScreen HP1-beta / biotin-H3K9me3 peptide binding; Potency, µM (doses to about 114 µM), for inactives: at the highest dose activity change, negative = inhibition, usual class: inhibitors; 0.56% of 390,000 active; AID 540317; also: potency is read from the fitted curve at half-maximal effect; nearly all actives have a fitted effect of over 70% in size
Target sequence (P83916 whole entry, looked up): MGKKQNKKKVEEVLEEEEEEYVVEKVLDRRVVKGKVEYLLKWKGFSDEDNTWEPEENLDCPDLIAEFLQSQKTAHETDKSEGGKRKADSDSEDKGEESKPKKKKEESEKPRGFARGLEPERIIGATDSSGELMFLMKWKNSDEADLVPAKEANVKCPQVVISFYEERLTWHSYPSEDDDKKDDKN
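Compound inhibition of the preformed complex between 50 nM HP1-beta and 50 nM biotinylated H3K9me3 peptide was read by AlphaScreen. Buffer was PBS pH 7.4 with 0.01% Tween-20. Incubations ran 30 min at room temperature, with 10 ug/mL donor/acceptor beads.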
JMJD2A Tudor inh – JMJD2A Tudor domain (human) inhibition | O75164 | AlphaScreen JMJD2A-Tudor / H3K4me3 peptide binding | Potency, µM (highest dose often 114 µM), for the others: top-dose activity change, negative = inhibition, hits mostly inhibitors | 4.4% of 390,000 active; also: potency is read from the fitted curve at half-maximal effect; % is scaled to controls: 0 for no effect and ±100 for the full control effect; nearly all actives have a fitted effect of over 50% in size
An asterisk follows results filed as active; [ ] = remark or other dose. Shown are actives, neighbours in structure and some others; about 10% of the full set was active somewhere. Unless noted, calls follow the shape of the dose curve; as a rule, active = well fitted inhibition curve with a large enough effect; inconclusive = small, poorly fitted or top-dose-only effect; inactive = no such curve, though single readings can be large or run the other way.

Cn1cccc1/C=N/NC(=O)c1cc(-c2cccs2)nc2ccccc12 was read as CtBP-E1A inh -3, BAZ2B block 22µM*, G9a block 32µM*, Six1-Eya2 inh inconclusive, HP1b binding inh inconclusive and JMJD2A Tudor inh inconclusive.
`CCN(CC(=O)Nc1ccc(NC(C)=O)cc1)C(=O)Cc1coc2cc(C)c(C)cc12` gave CtBP-E1A inh 0, BAZ2B block 6%, G9a block 50µM*, Six1-Eya2 inh -8, HP1b binding inh 21% and JMJD2A Tudor inh -15%.
COc1cccc(-c2n[nH]c3c2CCC3)c1 was read as CtBP-E1A inh 6, BAZ2B block -21%, G9a block 8%, Six1-Eya2 inh 3, HP1b binding inh 21% and JMJD2A Tudor inh -15%.
COc1cccc(NC(=O)CSc2nnc(-c3ccco3)c(-c3ccco3)n2)c1 was read as CtBP-E1A inh inconclusive, BAZ2B block 50µM*, G9a block 2.8µM*, Six1-Eya2 inh inconclusive, HP1b binding inh inconclusive and JMJD2A Tudor inh 45µM*.
For COc1ccc(OC)c(CNC(=O)c2ccc3c(c2)c(C)c(C)n3Cc2ccc(Cl)cc2)c1 the results were BAZ2B block -33%, G9a block -44%[59 µM], HP1b binding inh 11% and JMJD2A Tudor inh inconclusive.
`COc1ccc(C)cc1NC(=O)C1CCCN(c2ncnc3onc(C)c23)C1` (stereo not drawn) gave BAZ2B block 10%[57.1 µM], G9a block -7%[59 µM], HP1b binding inh -6% and JMJD2A Tudor inh -18%.
Screening O=C(NNC(=O)c1ccc(NC(=O)c2ccccc2)cc1)Nc1ccccc1 returned CtBP-E1A inh -3, BAZ2B block 71µM*, G9a block inconclusive, Six1-Eya2 inh 4, HP1b binding inh 15% and JMJD2A Tudor inh inconclusive.
`Cc1cc(C)c2c(=O)n(CC(=O)N3CCC(N4CCCCC4)CC3)sc2n1` gave CtBP-E1A inh 1, BAZ2B block 3%, G9a block 1µM*, Six1-Eya2 inh -3, HP1b binding inh 3.5µM* and JMJD2A Tudor inh 3.2µM*.
CCOC(=O)c1c(C)[nH]c(C)c1S(=O)(=O)N1CCC(C(=O)Nc2ccc(OCC)cc2)CC1 was read as BAZ2B block -16%, G9a block -4%[59 µM], HP1b binding inh 31% and JMJD2A Tudor inh -9%.
CCn1c(=O)n(-c2ccc(F)c(Cl)c2)c(=O)c2c3c(sc21)CN(C(C)=O)CC3 was read as BAZ2B block 2%, G9a block 5%[59 µM], HP1b binding inh 41% and JMJD2A Tudor inh 5%.
`COc1cccc(CNC(=O)Cn2nc3c(cc2=O)CCCC3)c1OC` gave BAZ2B block 6%, G9a block 14%[59 µM], HP1b binding inh 14%[57 µM] and JMJD2A Tudor inh 0%.
`Nc1n[nH]c(-c2ccc(F)cc2)n1` gave CtBP-E1A inh 4, BAZ2B block inconclusive, G9a block 45µM*, Six1-Eya2 inh 1, HP1b binding inh 19% and JMJD2A Tudor inh inconclusive.
`CCCn1c2ccccc2c2cnn(CC(=O)Nc3ccc(C)cc3Br)c(=O)c21` gave BAZ2B block 3%, G9a block 1%[59 µM], HP1b binding inh 23% and JMJD2A Tudor inh -8%.
Screening CSc1nc(O)c(C(c2cccc([N+](=O)[O-])c2)c2c(O)nc(SC)[nH]c2=O)c(=O)[nH]1 returned CtBP-E1A inh 2, BAZ2B block inconclusive, G9a block 28µM*, Six1-Eya2 inh -5, HP1b binding inh 37% and JMJD2A Tudor inh -14%.
Screening Cc1ccc(-n2nnc(-c3nc(-c4cccs4)no3)c2N)c(C)c1 returned BAZ2B block -18%, G9a block 14%[59 µM], HP1b binding inh 66% and JMJD2A Tudor inh 3%.
